PubChem BioAssay (Tox21)
Where “and” joins values, the source holds several entries; their conditions need not be identical. Equal entries are not always repeated. Inconclusive results are not listed. A call without a number means that no potency is given here. Calls of active or inactive are those of the source. Calls come from the whole dose curve.

Experiment: qHTS assay for small molecule agonists of the p53 signaling pathway - cell viability (AID 651633); note: nearly all actives have a fitted effect of over 30% in size
Conditions: p53RE-bla HCT-116 viability, ATP luminescence, 16 h; series mostly up to 83.3 µM
Source text: National Center for Advancing Translational Sciences [NCATS]
NIH Chemical Genomics Center [NCGC]
U.S. Environmental Protection Agency [EPA]
National Institutes of Environmental Health Sciences [NIEHS]
National Toxicology Program [NTP]
U.S. Food and Drug Administration [FDA]
p53, a tumor suppressor protein, is activated following cellular insult, including DNA damage and other cellular stresses. The activation of p53 regulates cell fate by inducing DNA repair, cell cycle arrest, apoptosis, or cellular senescence. The activation of p53, therefore, is a good indicator of DNA damage and other cellular stresses. […] The activation of the reporter gene under culture conditions can be detected by fluorescence intensity. This cell line was used to screen the Tox21 compound library in a 1536-well plate format and to identify agonists that activate the p53 signaling pathway.
Tox21 Assay Protocol Summary:
The p53RE-bla cells were dispensed at 4,000 cells/5 ul/well in 1536-well black wall/clear bottom plates using a Multidrop dispenser. After the assay plates were incubated at a 37 C/5% CO2 incubator for 5 hours, 23 nL of compounds dissolved in DMSO, positive controls or DMSO only was transferred to the assay plate by a pin tool. The plates were incubated at 37 C for 16 hours. After 1 uL of LiveBLAzerTM B/G FRET substrate was added using a Flying Reagent Dispenser, the plates were incubated at room temperature for 2 hours, and fluorescence intensity was measured by an Envision plate reader.
For cell viability readout that measures cytotoxicity, 4 ul/well of CellTiter-Glo reagent was added into the assay plates using a Flying Reagent Dispenser. After 30 min incubation at room temperature, the luminescence intensity in the plates was measured using a ViewLux plate reader.
Potency is the fitted concentration of half-maximal effect.

Row | Structure (SMILES) | Potency
1 | CC(C)=CCOc1c2occc2cc2ccc(=O)oc12 | inactive
2 | ClCc1ccccc1 | inactive
3 | O=C(Nc1ccccc1)Nc1cnns1 | inactive
4 | CC[C@H]1C[C@H]2[C@@H]3CCC4=CC(=O)CC[C@@H]4[C@H]3CC[C@]2(C)[C@H]1O | inactive
5 | O=C(O)C(F)(F)C(F)(F)C(F)(F)C(F)(F)C(F)(F)C(F)(F)C(F)(F)C(F)(F)C(F)(F)C(F)(F)F | inactive
6 | CCCC(Cn1cncn1)c1ccc(Cl)cc1Cl (stereo not given) | inactive
7 | C[N+](C)(C)CCCl | inactive
8 | Brc1ccc(Oc2ccccc2)cc1 | inactive
9 | C=CCC1([C@H](C)CCC)C(=O)NC(=O)NC1=O | inactive
10 | S=C=NCc1ccccc1 | inactive
11 | COC(=O)C(C)N(C(=O)Cc1ccccc1)c1c(C)cccc1C (stereo not given) | inactive
12 | O=NN1CCNCC1 | inactive
13 | IC(I)=C(I)I | 48.6 µM (active)
14 | BrCC(Br)C1CCC(Br)C(Br)C1 (stereo not given) | inactive
15 | N#Cc1ccc(Cl)cc1 | inactive
16 | C=COC(C)=O | inactive
17 | CCOC(=O)CBr | inactive
18 | O=C(N[C@H](c1ccccc1)[C@@H]1CN2CCC1CC2)c1c(Cl)ccc(C(F)(F)F)c1Cl | inactive
19 | Cl/C=C\C[N+]12CN3CN(CN(C3)C1)C2 | inactive
20 | C(=NC1CCCCC1)=NC1CCCCC1 | 30.8 µM (active) and 17.2 µM (active)

Row | Structure (SMILES) | Potency
21 | CCOS(C)(=O)=O | inactive
22 | NCCCNCCCN | inactive
23 | II | inactive
24 | O=C1NCN(c2ccccc2)C12CCN(CCCOc1ccc(F)cc1)CC2 | inactive
25 | COC(C)(C)CCC[C@H](C)C/C=C/C(C)=C/C(=O)OC(C)C | 61.1 µM (active)
26 | Brc1ccccc1 | inactive
27 | CC(=O)CCC(C)=O | inactive
28 | CCCCN=C=O | inactive
29 | O=S1(=O)OC(c2cc(Br)c(O)c(Br)c2)(c2cc(Br)c(O)c(Br)c2)c2ccccc21 | 44.5 µM (active)
30 | N#CCC#N | inactive
31 | O=C(CBr)OCc1ccccc1 | inactive
32 | CC(=O)c1cc2c(cc1C)C(C)(C)C(C)CC2(C)C (stereo not given) | 61.1 µM (active)
33 | Cc1ccc2ccccc2c1 | inactive
34 | C=CC(=O)OCC(C)C | inactive
35 | N#C/C(N)=C(/N)C#N | inactive
36 | CCCN(CCCl)c1c([N+](=O)[O-])cc(C(F)(F)F)cc1[N+](=O)[O-] | inactive
37 | CC(Cl)Cl | inactive
38 | ClCCCCBr | inactive
39 | NC(=O)CI | inactive
40 | CO/C=C(/C(=O)OC)c1ccccc1COc1cccc(C(F)(F)F)n1 | inactive
